According to ChEMBL document CHEMBL3988442, “University of Dundee, Small-Polar-MMV Screening Library” (2021):
About 13,000 (27%) of roughly 48,000 compounds showed an effect of 50% or more. The list shows a part of the results.

The compounds below were run on Wolbachia pipientis (assay: Anti-Wolbachia Cell-Based Screen). Settings: 5 µM.
Assay type: functional
Design: scale not given: in the data most compounds retested in dose-response had high values
For CN(C)C(=O)Cn1cc(C(=O)N2CCCc3cccc(F)c32)nn1, the “Percent Effect” value was 105.3%. With CCOc1cc(CNC(=O)C(C#N)c2nc(C)cs2)ccc1OC(F)F (stereo unspecified) the “Percent Effect” value was -3.55%. With COCC(=O)NCc1cnc(C)nc1-c1cn(C)c2ccc(OC)cc12 the “Percent Effect” value was 67.07%. With Cc1cnn(CC2CCCN2C(=O)CCc2ccsc2)c1 (stereo unspecified) the “Percent Effect” value was -5.285%. CCN(CC)S(=O)(=O)N1CC[C@H](c2ccccc2)[C@@H]2[C@H]1CCCCN2C was tested, and the “Percent Effect” value was 135.6%. For COCCO[C@H]1CCN(Cc2cccs2)[C@H]1Cc1cccnc1.O=C(O)C(F)(F)F.O=C(O)C(F)(F)F, the “Percent Effect” value was -0.3476%. For Cc1nc(C)n(CC2CCCCN2Cc2cscn2)n1 (stereo unspecified), the “Percent Effect” value was 10.69%. CCN(Cc1ccc(C)o1)C(=O)C(C)n1ccnc1C(C)C (stereo unspecified) was tested, and the “Percent Effect” value was 103.3%. O=C(c1cccc(-c2ncc[nH]2)c1)N1CCC(N2CCCC(O)C2)CC1 (stereo unspecified) was tested, and the “Percent Effect” value was -7.829%. O=C(c1ccc(-n2ccnc2)cc1)N1CCN(c2cnccn2)CC1 was tested, and the “Percent Effect” value was 1.028%. Cc1cc(Nc2nc(C)cc(C)n2)cc(C2CCCN2)n1 (stereo unspecified) was tested, and the “Percent Effect” value was 104%. For O=C(CCn1cccn1)NCC(c1cccs1)N1CCOCC1 (stereo unspecified), the “Percent Effect” value was 0.8626%. In the case of CC(=O)N1[C@H](Cn2cncn2)C[C@@H]2CN(Cc3ccncc3)CC[C@@H]21.O=C(O)C(F)(F)F.O=C(O)C(F)(F)F, the “Percent Effect” value is reported as -2.106%. COCCn1ccnc1C1CCN(c2cccc(C(=O)O)n2)CC1 was tested, and the “Percent Effect” value was -10.3%. In the case of Cn1ccnc1-c1cn(CCCc2nnc(N)s2)nn1, the “Percent Effect” value is reported as 101%. CN(Cc1nncn1C)C(=O)c1cc(COc2ccccc2F)[nH]n1 was tested, and the “Percent Effect” value was -12.02%. c1ccc(C2CN(CCc3ccncc3)CCO2)cc1 (stereo unspecified) was tested, and the “Percent Effect” value was 114.6%. With Fc1ccc(CN2CCCCC2Cn2cncn2)c2ncccc12 (stereo unspecified) the “Percent Effect” value was 6.637%. COc1c(C2CCCN2c2ncnc3c2CCC3)c(C)nn1C (stereo unspecified) was tested, and the “Percent Effect” value was -10.62%. For COc1ccc(C(=O)N2CCC3(CCC(=O)N(C(C)C)C3)CC2)cc1C, the “Percent Effect” value was 7.605%. In the case of CCNC(=O)[C@@H]1C[C@@H](n2cc(CN(CC)CC)nn2)CN1, the “Percent Effect” value is reported as -7.284%. With CCn1c(CN(C)C)nnc1C1CCN(Cc2cnc(C)nc2)CC1 the “Percent Effect” value was -9.341%. CC1N(CC2CC2)C(=O)COC12CCN(Cc1nccs1)CC2.O=C(O)C(F)(F)F (stereo unspecified) was tested, and the “Percent Effect” value was -4.952%. CCC(C)N1CCC(Oc2ccc(C(=O)NCCN(C)C)cc2Cl)CC1 (stereo unspecified) was tested, and the “Percent Effect” value was 0.8675%. For O=C(NCCc1ccsc1)Nc1cccnc1N1CCCC1, the “Percent Effect” value was 0.6987%. In the case of CCOC(C)c1nc(COc2nc(C)no2)cs1 (stereo unspecified), the “Percent Effect” value is reported as -4.126%. In the case of c1csc(CCN2CCCC2c2noc(C3CC3)n2)c1 (stereo unspecified), the “Percent Effect” value is reported as -13.07%. Cc1ccc(S(=O)(=O)NC(=O)c2cccc(OCC(N)=O)c2)s1 was tested, and the “Percent Effect” value was -0.7122%. CCS(=O)(=O)c1ccccc1N1CCC(NC(=O)c2ccc[nH]2)CC1 was tested, and the “Percent Effect” value was 7.844%. CCN(Cc1cnn(C)c1)C(=O)c1cc2ccccc2c(=O)[nH]1 was tested, and the “Percent Effect” value was 2.375%. With CC(=O)c1cccc(OCCCC(=O)N(C)CCc2ccncc2)c1 the “Percent Effect” value was 5.185%. In the case of Cc1cc(C(=O)N2CCN(Cn3cc(Cl)cn3)CC2)c(C)o1, the “Percent Effect” value is reported as 0.3754%. In the case of CN(Cc1ccc(C(=O)O)cc1)C(=O)c1sccc1OC(F)F, the “Percent Effect” value is reported as 7.137%. NC(=O)CCn1cc(CNCCCc2csc(N)n2)c2ccccc21 was tested, and the “Percent Effect” value was 2.752%. In the case of COCCN1C=NC2(CCC(C(=O)Nc3ccc(C)cc3)CC2)C1=O (stereo unspecified), the “Percent Effect” value is reported as -4.018%. In the case of O=C(N[C@H]1CN(Cc2ccsc2)[C@@H]2CCCO[C@H]12)C1CC1.O=C(O)C(F)(F)F, the “Percent Effect” value is reported as 106.9%. For CCOCC(=O)N(C)c1ccc(F)c(Cl)c1, the “Percent Effect” value was 11.18%. CCc1noc(CNCC2CCCN2c2cccnn2)n1 (stereo unspecified) was tested, and the “Percent Effect” value was 129.4%. In the case of Cc1csc(CCNC(=O)c2cc3c(nc2O)CCC(C)C3)n1 (stereo unspecified), the “Percent Effect” value is reported as -7.199%. Cc1ccc(C(=O)N2CCCS2(=O)=O)cc1Cl was tested, and the “Percent Effect” value was -5.646%. In the case of Cc1cnn(CC2CCCN2Cc2cc(=O)n3cc(C)ccc3n2)c1 (stereo unspecified), the “Percent Effect” value is reported as 11.19%. Cc1csc([C@H]2C[C@@H]3CCN(C(=O)c4ccnnc4)C[C@H]3O2)n1 was tested, and the “Percent Effect” value was -2.379%. In the case of Cc1nn(C)c(C)c1C1CCCN1Cc1nc(N)c2ccccc2n1 (stereo unspecified), the “Percent Effect” value is reported as 120.3%. For CCOc1cccc(C(=O)N2CCC3(CC2)[C@H](O)C[C@@H]3OC)c1, the “Percent Effect” value was 2.834%. For CC(C)C[C@@H]1N[C@H](C(=O)NC2CCOCC2)Cc2c[nH]c3cccc1c23, the “Percent Effect” value was -3.699%. In the case of Cc1occc1C(=O)N1CCCn2cnc(CN3CCCC3=O)c2C1, the “Percent Effect” value is reported as 99.06%. For CC(c1ccccn1)N(C)Cc1cccc(C(=O)Nc2nccn2C)c1 (stereo unspecified), the “Percent Effect” value was 66.38%. CSCC(C)CNC(=O)N1CCSC(C)(C)C1 (stereo unspecified) was tested, and the “Percent Effect” value was -11.84%. In the case of Cc1noc(CN2Cc3ccccc3CC2c2nnc(C)o2)n1 (stereo unspecified), the “Percent Effect” value is reported as 1.632%. CC(C)OCCCNC(=O)C1CCC(=O)N(C2CCCC2)C1 (stereo unspecified) was tested, and the “Percent Effect” value was 25.57%. COc1ccc(CN2CC[C@H](c3nnc(-c4ccco4)o3)C2)cc1 was tested, and the “Percent Effect” value was 27.76%. For CCC(CC)(CNC(C)=O)NC(C)c1ccccc1 (stereo unspecified), the “Percent Effect” value was 1.082%. N#Cc1cccc(S(=O)(=O)NC(=O)COc2ccc3c(c2)CCC3)c1 was tested, and the “Percent Effect” value was -8.201%. In the case of COc1ccc(OC)c2c(C)cc(N(C)CCO)nc12, the “Percent Effect” value is reported as -15.31%. With c1cc(-c2noc(-c3cc(C4CC4)on3)n2)cc(N2CCCCC2)n1 the “Percent Effect” value was -2.255%. COCc1cc(CNC(=O)c2c(O)cccc2O)n[nH]1 was tested, and the “Percent Effect” value was 12.71%. Fc1cccc(CN2CCN(Cc3cscn3)CC2)c1 was tested, and the “Percent Effect” value was -6.647%. In the case of CCN(CC)c1ccc(NS(=O)(=O)c2cnn(C)c2)cn1, the “Percent Effect” value is reported as -7.679%. CCN(Cc1nnnn1C1CC1)c1cc(C)ccc1C was tested, and the “Percent Effect” value was -3.19%. With Cc1nn(C)c(Cl)c1C1CCCN1C(=O)c1ccnc(N(C)C)c1 (stereo unspecified) the “Percent Effect” value was 115.9%. In the case of O=C(C1SCCc2ccccc21)N1CCC(O)CC1 (stereo unspecified), the “Percent Effect” value is reported as -12.36%. With COc1ccc(N(C)C(=O)C2CN(C)CCO2)cc1Cl (stereo unspecified) the “Percent Effect” value was 4.765%. Cc1cccc(CN2CC[C@@H]3O[C@@H](C(=O)N4CCN(C)CC4)C[C@@H]32)c1 was tested, and the “Percent Effect” value was 93.61%. In the case of O=C(C1CCN(c2ccnc3ccc(Br)cc23)CC1)N1CCOCC1, the “Percent Effect” value is reported as 20.8%. COc1ccccc1NCC(=O)Nc1cnn(Cc2ccccn2)c1 was tested, and the “Percent Effect” value was -4.871%. With CCN(CC)S(=O)(=O)N1CCCC1C(=O)N1CCSCC1 (stereo unspecified) the “Percent Effect” value was 22.8%. CCN(CC)CC[C@H]1CN(C(=O)NC2CCCCC2)CC[C@H]1CC(=O)O was tested, and the “Percent Effect” value was -0.6664%. O=C(c1cnc(O)cc1O)N1CCCC(CCc2ccccc2F)C1 (stereo unspecified) was tested, and the “Percent Effect” value was 119.6%. For CCC(=O)N1CCc2[nH]cnc2C12CCN(C1CCOCC1)CC2, the “Percent Effect” value was -8.971%. CCN1CCC2(CC1)CC(NC(=O)c1c[nH]cn1)c1ccccc1O2 (stereo unspecified) was tested, and the “Percent Effect” value was -7.488%. In the case of CCOc1nc2cnccc2n(CC(=O)NCc2ccco2)c1=O, the “Percent Effect” value is reported as 96.93%. With COc1c(F)cccc1C(=O)N(C)Cc1nc(-c2ccccn2)no1 the “Percent Effect” value was -5.196%. With NS(=O)(=O)CCN1CCOC(c2ccsc2)C1 (stereo unspecified) the “Percent Effect” value was -9.667%. With CCC(NC(=O)c1cc(CC(C)C)nn1C)c1ccnn1C (stereo unspecified) the “Percent Effect” value was 9.016%. For O=C(O)C(F)(F)F.O=C1CCCN1Cc1nnn2c1CN(c1cccnc1)CCC2, the “Percent Effect” value was 87.49%. With COc1ccccc1CNC(C)c1cnc2cc(C)nn2c1C (stereo unspecified) the “Percent Effect” value was -25.88%. O=C(CCn1c(=O)oc2ccccc21)NCC(O)c1ccc(Cl)cc1 (stereo unspecified) was tested, and the “Percent Effect” value was 131.9%. With CC(NCc1ccccn1)c1ccc(N2CCN(C)CC2)c(F)c1 (stereo unspecified) the “Percent Effect” value was -5.411%. With O=C(CCN1CCCC1c1cccs1)N1CCc2sccc2C1 (stereo unspecified) the “Percent Effect” value was 2.808%. In the case of CC(C(=O)N(Cc1ccccc1)CC(F)(F)F)S(C)(=O)=O (stereo unspecified), the “Percent Effect” value is reported as 3.578%. For CC(NC(=O)NCc1cccc(Cl)c1)(C(=O)O)c1ccco1 (stereo unspecified), the “Percent Effect” value was 5.605%. With CC(C)Nc1nc2c(cc1C(=O)NCC1CC1)CCN(C)CC2.O=C(O)C(F)(F)F.O=C(O)C(F)(F)F the “Percent Effect” value was 0.01551%. For CCCS(=O)(=O)N1CCC2(CC1)CC(=O)N(Cc1cc(F)cc(F)c1)C2, the “Percent Effect” value was 128.2%. O=C1CCOC[C@]2(CN(Cc3ccccc3)C[C@H]2c2cccnc2)N1 was tested, and the “Percent Effect” value was 97.51%. CCc1noc(CS(=O)(=O)Cc2nc(Cc3ccccc3)no2)n1 was tested, and the “Percent Effect” value was 6.103%. CCCS(=O)(=O)NCCc1ncc(CC)s1 was tested, and the “Percent Effect” value was 98.37%. With C=C(C)COCCNC(=O)C1CCCN1C(C)=O (stereo unspecified) the “Percent Effect” value was 4.711%. CN1CCCC(Cc2cc(N(C)C)ncn2)C1 (stereo unspecified) was tested, and the “Percent Effect” value was 94.81%. With Nc1nccc(C2CN(Cc3ccc(-c4ccccc4C(=O)O)o3)C2)n1 the “Percent Effect” value was 91.52%. In the case of Cc1ccc(CN(C)C(=O)CN2CCCC(Cn3cncn3)C2)cc1 (stereo unspecified), the “Percent Effect” value is reported as 90.35%. O=C(C1CC=CC1)N1C[C@@H]2[C@@H](C1)OCC(=O)N2Cc1cccnc1 was tested, and the “Percent Effect” value was -8.253%. Cc1noc(C2CN(Cc3ccc4c(c3)CCO4)C2)n1.O=C(O)C(=O)O was tested, and the “Percent Effect” value was 22.63%. CCc1nnc(N[C@H](C)c2cccc(OC)c2)o1 was tested, and the “Percent Effect” value was -47.91%. For CNS(=O)(=O)c1ccc(CNC(=O)Nc2cc(C)on2)s1, the “Percent Effect” value was -23.04%. For CCn1cnnc1CNC(=O)Cc1ccc2c(c1)OCCO2, the “Percent Effect” value was 101.5%. Cn1c(SCC2OCCc3ccccc32)n[nH]c1=O (stereo unspecified) was tested, and the “Percent Effect” value was -11.92%. With O=C(NCc1ccccc1CN1CCC(O)CC1)Nc1ccccc1 the “Percent Effect” value was 6.714%. In the case of COc1cccc(-c2c[nH]c(C3CCCN3)n2)c1.Cl.Cl (stereo unspecified), the “Percent Effect” value is reported as -13.27%. With CSCC(=O)Nc1ncn(Cc2cccc(Br)c2)n1 the “Percent Effect” value was 13.99%. For O=C(c1n[nH]cc1Cl)N1CCCC(n2nnc3cc(F)ccc32)C1 (stereo unspecified), the “Percent Effect” value was 121.3%. CCc1ccc(CCC(=O)N2CCC(=O)Nc3cccnc32)cc1 was tested, and the “Percent Effect” value was -4.556%.
